PMC5540273 (PLoS ONE, 2017)

Columns and labels:
Settings in all cases: concentration: 1 μM,replicates: in singlicate; n = 1
DYRK1B = test system: DYRK1B
DYRK2 = test system: DYRK2
EGFR = test system: EGFR
EIF2AK1 = test system: EIF2AK1
EPHA1 = test system: EPHA1
EPHA2 = test system: EPHA2
EPHA3 = test system: EPHA3
EPHA4 = test system: EPHA4
EPHA5 = test system: EPHA5
EPHA6 = test system: EPHA6
EPHA7 = test system: EPHA7
EPHA8 = test system: EPHA8
EPHB1 = test system: EPHB1
EPHB2 = test system: EPHB2
EPHB3 = test system: EPHB3
EPHB4 = test system: EPHB4
EPHB6 = test system: EPHB6
ERBB2 = test system: ERBB2
ERBB3 = test system: ERBB3
ERBB4 = test system: ERBB4
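Also: KINOMEscan kinase panel screen.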

Structure (SMILES) | %Inh (DYRK1B) | %Inh (DYRK2) | %Inh (EGFR) | %Inh (EIF2AK1) | %Inh (EPHA1) | %Inh (EPHA2) | %Inh (EPHA3) | %Inh (EPHA4) | %Inh (EPHA5) | %Inh (EPHA6) | %Inh (EPHA7) | %Inh (EPHA8) | %Inh (EPHB1) | %Inh (EPHB2) | %Inh (EPHB3) | %Inh (EPHB4) | %Inh (EPHB6) | %Inh (ERBB2) | %Inh (ERBB3) | %Inh (ERBB4)
Cc1ccc(Nc2ccnc(Nc3ccc4c(c3)CS(=O)(=O)C4)n2)cc1O.Cl [GW579362] | 48% | 88% | 55% | 17% | 91.3% | 83% | 78% | 53% | 32% | 53% | 44% | 85% | 78% | 25% | 0% | 16% | 91.7% | 17% | 34% | 69%
CS(=O)(=O)Nc1ccc(-c2ccnc3[nH]ccc23)cc1 [GSK993273] | 84% | 44% | 17% | 1% | 19% | 0% | 0% | 20% | 0% | 6% | 13% | 18% | 19% | 6% | 18% | 0% | 5% | 15% | 0% | 0%
Cn1ccc2ncnc(Oc3ccc(NC(=O)Nc4cnn(C(C)(C)C)c4)c(Cl)c3)c21 | 62% | 6% | 25% | 0% | 0% | 22% | 54% | 23% | 18% | 89% | 27% | 41% | 15% | 50% | 29% | 15% | 48% | 31% | 9% | 12%
Cc1cccc2c(-c3ccncc3)c(-c3ccc(F)cc3)nn12.Cl [GW461487] | 0% | 10% | 19% | 0% | 3% | 5% | 0% | 0% | 0% | 6% | 9% | 16% | 5% | 94.5% | 7% | 0% | 26% | 1% | 0% | 16%
Cc1ccc2c(-c3ccnc(Nc4ccc(C(F)(F)F)cc4)n3)cnn2n1 [GW819776] | 65% | 29% | 0% | 0% | 0% | 0% | 0% | 8% | 1% | 8% | 0% | 6% | 14% | 0% | 7% | 0% | 14% | 0% | 0% | 5%
Cc1ccc(C(=O)Nc2ccc(Oc3ccc4nc(NC(=O)C5CC5)cn4c3)c(F)c2)c(=O)n1-c1ccccc1 | 39% | 0% | 0% | 0% | 91.8% | 98.5% | 49% | 90.1% | 45% | 95.4% | 74% | 99.8% | 83% | 94.8% | 11% | 75% | 99.1% | 30% | 43% | 3%
c1ccc(Oc2ccc(Nc3ccnc4ccc(-c5ccccn5)cc34)cc2)cc1 [GW407034] | 0% | 0% | 82% | 0% | 31% | 13% | 0% | 7% | 90.6% | 2% | 0% | 14% | 0% | 5% | 1% | 13% | 49% | 90.3% | 89% | 88%
O=C(Nc1ccc(Oc2ccc3nc(NC(=O)C4CC4)cn3n2)c(F)c1)c1cccn(-c2ccccc2)c1=O | 30% | 0% | 13% | 0% | 51% | 74% | 0% | 26% | 11% | 37% | 0% | 79% | 39% | 60% | 6% | 35% | 77% | 15% | 30% | 1%
CN(c1ccccc1CNc1nc(Nc2ccc3c(c2)CC(=O)N3)ncc1C(F)(F)F)S(C)(=O)=O | 30% | 1% | 0% | 0% | 12% | 4% | 0% | 2% | 6% | 34% | 61% | 0% | 11% | 4% | 0% | 0% | 38% | 0% | 0% | 0%
Cn1ccc2ncnc(Oc3ccc(NC(=O)Nc4cccc(C(F)(F)F)c4)c(Cl)c3)c21 | 49% | 0% | 5% | 0% | 54% | 94.5% | 97.6% | 88% | 84% | 99.7% | 82% | 99.5% | 70% | 92.9% | 66% | 64% | 90% | 29% | 5% | 12%
